Data from PubChem BioAssay AID651725 (National Center for Advancing Translational Sciences (NCATS), 2012).
The whole screen tested about 360,000 compounds, of which about 2,000 (0.56%) were called active. Another 2% or so got no clear call; they are omitted. Rule as the data show it: active = activity change below about -65%; inconclusive = mostly about -30% to -63%; inactive = weaker than that. Many of the other results were omitted from the sample, so actives are more common in it than they were.

Biological target: Homeobox protein SIX1 (Homo sapiens) + Protein phosphatase EYA2 (Homo sapiens) (UniProt Q15475+O00167)
Sequence (O00167 whole entry, looked up): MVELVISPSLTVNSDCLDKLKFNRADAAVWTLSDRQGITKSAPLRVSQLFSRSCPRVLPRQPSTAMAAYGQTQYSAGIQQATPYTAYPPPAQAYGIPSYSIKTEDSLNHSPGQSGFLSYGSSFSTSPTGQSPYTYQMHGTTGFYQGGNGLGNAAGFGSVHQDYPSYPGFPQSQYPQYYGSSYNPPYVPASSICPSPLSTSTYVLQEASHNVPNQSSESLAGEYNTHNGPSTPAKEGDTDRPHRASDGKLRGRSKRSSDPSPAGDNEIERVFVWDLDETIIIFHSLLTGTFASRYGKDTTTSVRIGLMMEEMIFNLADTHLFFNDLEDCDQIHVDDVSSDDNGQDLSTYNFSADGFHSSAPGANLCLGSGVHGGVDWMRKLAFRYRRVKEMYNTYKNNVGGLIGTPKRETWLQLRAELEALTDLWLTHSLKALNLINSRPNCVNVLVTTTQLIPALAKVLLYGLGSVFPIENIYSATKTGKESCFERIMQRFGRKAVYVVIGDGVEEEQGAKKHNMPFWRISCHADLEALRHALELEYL
Sequence (Q15475 whole entry, looked up): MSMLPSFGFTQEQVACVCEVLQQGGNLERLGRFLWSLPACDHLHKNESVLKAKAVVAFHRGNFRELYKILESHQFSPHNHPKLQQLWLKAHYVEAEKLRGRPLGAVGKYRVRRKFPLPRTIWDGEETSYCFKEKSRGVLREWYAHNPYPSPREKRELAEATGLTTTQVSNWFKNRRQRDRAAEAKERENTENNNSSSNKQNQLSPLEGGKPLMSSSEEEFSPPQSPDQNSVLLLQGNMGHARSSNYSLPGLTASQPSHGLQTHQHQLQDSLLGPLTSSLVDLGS
Assay: qHTS Assay for Inhibitors of the Six1/Eya2 Interaction
Details: AlphaScreen GST-Six1/His-Eya2 binding, biochemical; active compounds read low
In short: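 Homogeneous AlphaScreen proximity assay pairing GST-Six1 with His-tagged Eya2 (added as 5X mix: 250 nM and 500 nM) in 50 mM Tris pH 8.0, 300 mM NaCl, 1 mM TCEP. Glutathione donor and nickel acceptor beads; 1 h, 37 °C, dark.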
% is scaled to controls: 0 for no effect and ±100 for the full control effect.

Row | Compound | activity change
1 | COC(=O)C[C@H]1C=C[C@H](NC(=O)c2ccc(F)cc2)[C@@H](CO)O1 | 7.11% (inactive)
2 | O=c1ccc2c(-c3ccccc3S(=O)(=O)O)c3ccc(O)c(O)c3oc-2c1O | -87.1% (active)
3 | Cc1ccc(S(=O)(=O)N2CC3C(=O)C[C@@H](c4ccccc4Cl)N(S(=O)(=O)c4ccc(C)cc4)C3CC2c2ccccc2)cc1 (stereo partly drawn) | -4.43% (inactive)
4 | CCOc1cccc(/C=N/N2C(=O)CSC2=S)c1O | -92.8% (active)
5 | Cn1c(=O)c2c(nc(N/N=C/c3cccs3)n2Cc2ccc(Br)cc2)n(C)c1=O | 29.6% (inactive)
6 | Cc1ccc(S(=O)(=O)N[C@H]2CCC[C@@H]2O)cc1 | 7.33% (inactive)
7 | Cc1cccn2c(=O)c3cc(C(=O)NCCN4CCOCC4)c(=N)n(Cc4cccnc4)c3nc12 | -20.8% (inactive)
8 | Cc1ccc(S(=O)(=O)N2CCC(N3CCCCCC3)CC2)cc1 | -10.2% (inactive)
9 | O=C(CNC(=O)c1cccnc1)N/N=C/c1cc(Br)c(O)c(Br)c1 | -6.06% (inactive)
10 | Cc1ccc(S(=O)(=O)N[C@H](CO)C(C)C)cc1 | 4.31% (inactive)
11 | O=C(NCCN1CCOCC1)Nc1cccc(Cl)c1 | 3.67% (inactive)
12 | Cc1ccc(S(=O)(=O)N2[C@@H](Cc3ccccc3)CO[C@H]2CC(=O)OCc2ccccc2)cc1 | -3.63% (inactive)
13 | CCOC(=O)[C@]12CCCC=C1N(CCC1=CCCCC1)C(=O)[C@H](CC(=O)N1CCOCC1)C2 | 8.54% (inactive)
14 | Cc1cccc(N(CC(=O)N2CCCC2)S(C)(=O)=O)c1C | 7.01% (inactive)
15 | Cc1n[nH]c(=O)nc1N/N=C/c1cccs1 | -90.5% (active)
16 | Cc1nccn1-c1ccc(NC(=O)[C@H]2O[C@@H](n3ccc(=O)[nH]c3=O)[C@H](O)[C@@H]2O)cc1 | 1.11% (inactive)
17 | COc1ccc(-n2c(O)c(C=NCC(c3ccco3)N3CCCC3)c3ccccc3c2=O)cc1OC (stereo not drawn) | -13% (inactive)
18 | O=C(Oc1cccnc1)c1cc2ccccc2oc1=O | -76% (active)
19 | O=S(=O)(NCCOc1cccc2cccnc12)c1ccc(F)cc1 | 6.83% (inactive)
20 | CC(C)(C)C(=O)c1c(N)[nH]c(C(=O)c2ccccc2)c1-c1ccc(F)cc1 | -8.67% (inactive)

Row | Compound | activity change
21 | Cc1ccc(C(=O)N2CCN(C3CCCCC3)CC2)s1 | -13.4% (inactive)
22 | CCCNC(=O)c1cc(C2CCCCN2S(=O)(=O)c2cn(C)cn2)on1 (stereo not drawn) | 0.952% (inactive)
23 | CC1CN(S(=O)(=O)c2cccc(C(F)(F)F)c2)CN1C(=O)N1CCOCC1 (stereo not drawn) | -0.306% (inactive)
24 | CSCCC(NC(=O)c1ccco1)C(=O)Nc1cc(C)ccn1 (stereo not drawn) | -1.3% (inactive)
25 | CCCc1c(C(=O)Nc2ccc(F)cc2)cnn1-c1ccccc1 | 1.46% (inactive)
26 | O=S(=O)(c1ccc(F)cc1)N1CC=C(c2ccccc2)CC1 | 11.2% (inactive)
27 | Cn1cncc1COC(=O)c1ccc(Cl)cc1 | -6.11% (inactive)
28 | Oc1ccc(/C=N/Nc2nc(-c3ccccc3F)nc3ccccc23)c(O)c1 | -71.7% (active)
29 | CCOC(=O)N1CCN(C(=O)C2CCN(c3ncnc4c3sc3cccc(F)c34)CC2)CC1 | -5.48% (inactive)
30 | CCOc1cc(N2CCOCC2)c(OCC)cc1NC(=O)COc1cccc2cccnc12 | -66.8% (active)
31 | O=[N+]([O-])c1ccccc1S(=O)(=O)Nc1cccc2cccnc12 | -91.7% (active)
32 | OCCC#Cc1ccc(N2C(c3ccsc3)=Cc3ccc(F)cc3C2c2c[nH]c3ccccc23)cc1 (stereo not drawn) | -7.53% (inactive)
33 | O=C(NCc1ccccc1Cl)C1CCC(CNc2c(N3CCCCC3)c(=O)c2=O)CC1 (stereo not drawn) | 5.37% (inactive)
34 | O=C(COc1ccc(Cl)cc1)NCc1nnc(SCC(=O)NCC2CCCO2)o1 (stereo not drawn) | 17.7% (inactive)
35 | CC(=O)C[C@@H]1OC[C@H](C)N1S(=O)(=O)c1ccc(C)cc1 | -0.665% (inactive)
36 | Cc1ccc(S(=O)(=O)n2oc(=O)c(C3CCCCC3)c2N)cc1 | -78.3% (active)
37 | COc1ccc(C(=O)/C=C/Nc2ccccn2)cc1 | 3.99% (inactive)
38 | CN1CCN(C(=O)c2ccc(NC(=O)c3ccc(Br)o3)cc2)CC1 | 1.67% (inactive)
39 | O=C(CN1C(=O)c2cccc3cccc(c23)C1=O)N1CCCCC1 | 2.22% (inactive)
40 | COc1ccc(N2c3ccccc3CN(Cc3ccccc3)[C@@H](C)[C@H]2Cc2ccc(-c3ccccc3)cc2)cc1 | -12.3% (inactive)

Row | Compound | activity change
41 | O=C1Nc2ccccc2-n2nnnc2C1N1CCN(c2cccc(C(F)(F)F)n2)CC1 (stereo not drawn) | 0.68% (inactive)
42 | CCOc1cccc(/C=N/NC(=S)NCCN2CCOCC2)c1O | -92.1% (active)
43 | COc1cc(C(=O)Nc2ncccc2C)ccc1OCC(=O)N1CCOCC1 | 7.15% (inactive)
44 | COC(=O)c1scc(S(=O)(=O)C(C)(C)C)c1-n1cccc1 | 5.88% (inactive)
45 | CC(C)OC(=O)CC(=O)CC(O)c1cccc([N+](=O)[O-])c1 (stereo not drawn) | -3.63% (inactive)
46 | Cc1cc(OCCOc2cccc3cccnc23)c(C)cc1Cl | -4.24% (inactive)
47 | CCC(NC(=O)c1ccccc1NC(=O)c1ccccc1)C(=O)NNC(=O)CSc1nc2ccccc2o1 (stereo not drawn) | -24.4% (inactive)
48 | Cc1cc([N+](=O)[O-])c(N2CCC[C@@H]2C(=O)O)c([N+](=O)[O-])c1 | 7.42% (inactive)
49 | Cn1cnc(S(=O)(=O)N2C[C@@H](O)COC[C@@H]3O[C@H](CC(=O)NC4CCC4)CC[C@H]32)c1 | -0.831% (inactive)
50 | O=C(CN1CCN(Cc2ccccc2)CC1)NC(c1ccccc1)c1ccccc1 | -3.09% (inactive)
51 | O=C(N/N=C/c1cccc(OC(=O)c2ccc([N+](=O)[O-])cc2)c1)c1cccnc1 | -3.98% (inactive)
52 | CCCCCc1c(Cc2ccccc2)ncn1CCc1ccccc1OC | 7.11% (inactive)
53 | O=C1NC[C@H](CCCCN2C[C@H](Cc3ccccc3)N(Cc3ccccc3)C(=O)C2=O)N(CCc2ccc(O)cc2)C1=O | -1.72% (inactive)
54 | CCC(C)C(CO)NC(=O)/C=C/[C@H]1O[C@@H](n2cnc3c(NC(=O)c4ccccc4)ncnc32)[C@H](O)[C@@H]1O (stereo partly drawn) | -67.4% (active)
55 | O=C(Oc1ccc(C(=S)N2CCOCC2)cc1)c1ccc(F)cc1 | -91.7% (active)
56 | Cc1nc2c(OCc3ccc(Cl)cc3Cl)cccn2c1N(C)CC1CC1 | -5.16% (inactive)
57 | COc1cccc(-n2c(SCC(=O)NC3CCCCC3)nc3n[nH]c(C)c3c2=N)c1 | -66.7% (active)
58 | C[C@H](NC(=O)[C@@H]1CCCN1C(=O)[C@@H]1CCCN1C(=O)c1ccccc1)c1ccccc1 | 0.523% (inactive)
